In article PMC5540273 (PLoS ONE, 2017):

Tests used:
Conditions in all cases: concentration: 1 μM, replicates: in singlicate; n = 1
[1] = tested on: LCK
[2] = tested on: LIMK1
[3] = tested on: LIMK2
[4] = tested on: T1, LKB1
T1 construct: gene STK11

[5] = tested on: T2, LOK
T2 construct: gene STK10

[6] = tested on: LRRK2
[7] = tested on: LTK
[8] = tested on: LYN
[9] = tested on: T3, LZK
T3 construct: gene MAP3K13

[10] = tested on: MAK
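Note: KINOMEscan kinase panel screen.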

SMILES: COc1cc(Nc2nccc(-c3c(-c4cccc(NC(=O)c5c(F)cccc5F)c4)nn4ncccc34)n2)cc(OC)c1OC [GSK327238]
- %Inh [1]: 99.8%
- %Inh [2]: 42%
- %Inh [3]: 8%
- %Inh [4]: 0%
- %Inh [5]: 99.3%
- %Inh [6]: 0%
- %Inh [7]: 61%
- %Inh [8]: 99.3%
- %Inh [9]: 0%
- %Inh [10]: 12%

SMILES: COc1ccc(Nc2nccc(NCCNC(=O)c3cc4ccccc4s3)n2)cc1 [GSK1379896]
- %Inh [1]: 19%
- %Inh [2]: 0%
- %Inh [3]: 0%
- %Inh [4]: 1%
- %Inh [5]: 0%
- %Inh [6]: 0%
- %Inh [7]: 0%
- %Inh [8]: 0%
- %Inh [9]: 0%
- %Inh [10]: 27%

SMILES: COc1cc2c(cc1OCCN1CCNCC1)ncc1c3ccc(C#N)cc3[nH]c21
- %Inh [1]: 45%
- %Inh [2]: 0%
- %Inh [3]: 0%
- %Inh [4]: 15%
- %Inh [5]: 42%
- %Inh [6]: 99.3%
- %Inh [7]: 0%
- %Inh [8]: 0%
- %Inh [9]: 100%
- %Inh [10]: 2%

SMILES: Cn1cc(-c2[nH]c3cc(NC(=O)[C@H](N)C4CCCCC4)cc4c3c2C=NNC4=O)cn1
- %Inh [1]: 90.7%
- %Inh [2]: 90.6%
- %Inh [3]: 96.6%
- %Inh [4]: 94.3%
- %Inh [5]: 17%
- %Inh [6]: 56%
- %Inh [7]: 0%
- %Inh [8]: 76%
- %Inh [9]: 0%
- %Inh [10]: 0%

SMILES: Cc1occc1-c1ncc(OC[C@@H](N)Cc2c[nH]c3ccccc23)cc1-c1ccc2[nH]nc(C)c2c1.O=C(O)C(F)(F)F [GSK682037]
- %Inh [1]: 98.2%
- %Inh [2]: 0%
- %Inh [3]: 0%
- %Inh [4]: 0%
- %Inh [5]: 85%
- %Inh [6]: 23%
- %Inh [7]: 42%
- %Inh [8]: 39%
- %Inh [9]: 0%
- %Inh [10]: 3%

SMILES: O=C(Nc1cccc(Oc2ccc3nc(NC(=O)C4CC4)cn3n2)c1)c1ccccc1C(F)(F)F
- %Inh [1]: 72%
- %Inh [2]: 6%
- %Inh [3]: 7%
- %Inh [4]: 0%
- %Inh [5]: 95.1%
- %Inh [6]: 0%
- %Inh [7]: 39%
- %Inh [8]: 57%
- %Inh [9]: 0%
- %Inh [10]: 0%

SMILES: CN(C)S(=O)(=O)c1cc(-c2ccc3nccc(-c4cccc(S(N)(=O)=O)c4)c3c2)cnc1N [GSK1669921]
- %Inh [1]: 7%
- %Inh [2]: 86%
- %Inh [3]: 5%
- %Inh [4]: 0%
- %Inh [5]: 0%
- %Inh [6]: 27%
- %Inh [7]: 39%
- %Inh [8]: 0%
- %Inh [9]: 0%
- %Inh [10]: 19%

SMILES: O=C(O)C(F)(F)F.O=C(O)C(F)(F)F.O=c1[nH]ccc2nc(N[C@@H]3CCCNC3)nc(Nc3ccc(S(=O)(=O)N4CCOCC4)cc3)c12 [GSK2177277]
- %Inh [1]: 78%
- %Inh [2]: 0%
- %Inh [3]: 0%
- %Inh [4]: 92.1%
- %Inh [5]: 78%
- %Inh [6]: 88%
- %Inh [7]: 79%
- %Inh [8]: 73%
- %Inh [9]: 59%
- %Inh [10]: 0%

SMILES: Cc1cccc(NC(=O)Nc2ccc(Oc3ncnc4ccn(C)c34)cc2)c1
- %Inh [1]: 0%
- %Inh [2]: 7%
- %Inh [3]: 0%
- %Inh [4]: 42%
- %Inh [5]: 86%
- %Inh [6]: 0%
- %Inh [7]: 17%
- %Inh [8]: 7%
- %Inh [9]: 0%
- %Inh [10]: 0%

SMILES: c1ccc(Oc2ccc(Nc3ccnc4cc(-c5ccc(CNCCN6CCOCC6)o5)ccc34)cc2)nc1 [GW567145]
- %Inh [1]: 78%
- %Inh [2]: 0%
- %Inh [3]: 0%
- %Inh [4]: 20%
- %Inh [5]: 30%
- %Inh [6]: 20%
- %Inh [7]: 0%
- %Inh [8]: 28%
- %Inh [9]: 32%
- %Inh [10]: 0%

SMILES: Cn1cc(-c2ccc3c(c2)CCN3C(=O)Cc2cccc(F)c2)c2c(N)ncnc21 [GSK2603358]
- %Inh [1]: 46%
- %Inh [2]: 0%
- %Inh [3]: 0%
- %Inh [4]: 0%
- %Inh [5]: 91.9%
- %Inh [6]: 0%
- %Inh [7]: 33%
- %Inh [8]: 0%
- %Inh [9]: 37%
- %Inh [10]: 27%

SMILES: Cl.Cl.NCC(NCc1ccc(-c2ccnc3[nH]ccc23)s1)c1ccccc1 (stereo not shown) [GSK1321565]
- %Inh [1]: 16%
- %Inh [2]: 0%
- %Inh [3]: 20%
- %Inh [4]: 82%
- %Inh [5]: 29%
- %Inh [6]: 10%
- %Inh [7]: 31%
- %Inh [8]: 0%
- %Inh [9]: 40%
- %Inh [10]: 0%

SMILES: COc1cc(Nc2ncc3c(C)nc(-c4cc5ccccc5[nH]4)n3n2)cc(OC)c1OC [GW869516]
- %Inh [1]: 71%
- %Inh [2]: 0%
- %Inh [3]: 4%
- %Inh [4]: 0%
- %Inh [5]: 8%
- %Inh [6]: 0%
- %Inh [7]: 0%
- %Inh [8]: 26%
- %Inh [9]: 0%
- %Inh [10]: 0%

SMILES: Cl.Cl.NCC(NC(=O)c1cc(-c2ccccc2)c(-c2ccnc3[nH]ccc23)s1)c1ccccc1 (stereo not shown) [GSK1321561]
- %Inh [1]: 87%
- %Inh [2]: 0%
- %Inh [3]: 0%
- %Inh [4]: 0%
- %Inh [5]: 0%
- %Inh [6]: 0%
- %Inh [7]: 21%
- %Inh [8]: 66%
- %Inh [9]: 0%
- %Inh [10]: 23%

SMILES: COC(=O)Nc1nc2ccc(Oc3ccc(NC(=O)Nc4cc(C(F)(F)F)ccc4F)cc3)cc2n1C.Cl [GW692089]
- %Inh [1]: 65%
- %Inh [2]: 0%
- %Inh [3]: 0%
- %Inh [4]: 53%
- %Inh [5]: 99.2%
- %Inh [6]: 1%
- %Inh [7]: 33%
- %Inh [8]: 28%
- %Inh [9]: 49%
- %Inh [10]: 0%

SMILES: O=C(Nc1cccc(-c2nn3ncccc3c2-c2ccnc(Nc3ccccc3)n2)c1)c1c(F)cccc1F [GSK198271]
- %Inh [1]: 99.3%
- %Inh [2]: 75%
- %Inh [3]: 0%
- %Inh [4]: 3%
- %Inh [5]: 99%
- %Inh [6]: 0%
- %Inh [7]: 0%
- %Inh [8]: 99.4%
- %Inh [9]: 0%
- %Inh [10]: 19%
